Hits are enriched below; roughly 3.8% of the tested compounds scored in any of these assays.
mIDH1 inhibitor: human IDH1 R132H inhibition | 390,000 compounds, 0.093% hits | IDH1-R132H enzyme, NADPH consumption, diaphorase/resazurin fluorescence | Potency, µM (titrated, usually from 76.6 µM), most hits filed as inhibitors | O75874; further: nearly all actives have a fitted effect of over 65% in size
Target sequence (O75874 whole entry R132H, stated change not applied): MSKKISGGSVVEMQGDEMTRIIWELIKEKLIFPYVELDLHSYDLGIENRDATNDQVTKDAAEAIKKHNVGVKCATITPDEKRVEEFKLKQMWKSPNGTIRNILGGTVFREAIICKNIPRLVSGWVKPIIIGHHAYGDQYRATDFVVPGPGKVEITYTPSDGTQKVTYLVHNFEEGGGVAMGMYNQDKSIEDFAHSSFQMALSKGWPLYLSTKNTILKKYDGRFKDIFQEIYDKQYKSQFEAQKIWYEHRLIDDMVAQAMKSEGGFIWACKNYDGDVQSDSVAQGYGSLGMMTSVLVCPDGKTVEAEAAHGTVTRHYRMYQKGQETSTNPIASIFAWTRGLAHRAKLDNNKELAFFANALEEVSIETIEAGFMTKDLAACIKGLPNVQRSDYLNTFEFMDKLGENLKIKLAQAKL
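IDH1-R132H (0.5 ug/mL dispensed) in pH 7.5 Tris buffer was preincubated 30 min with compound, then given a substrate mix of 0.016 mM NADPH and 2 mM alpha-KG for 80 min at room temperature; remaining NADPH was read by diaphorase/resazurin fluorescence.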
Nrf2 ARE act: activators of Nrf2 (ARE) signaling; AREc32 ARE-luciferase reporter (MCF7-derived line), luminescence, 24 h; Potency, µM (titrated, usually from 46.1 µM), most hits filed as activators; 410,000 compounds, 0.31% hits; AID 624171; further: nearly all actives have a fitted effect of over 65% in size
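Quantitative high-throughput format: AREc32 reporter cells, 1000 per well, received compound by pin transfer and were incubated 24 hr at 37 deg C, 5% CO2, before Steady-Glo luminescence detection.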
Nrf2 block: Nrf2 pathway inhibition; A549 ARE-Fluc reporter, luciferase luminescence, 18-24 h; Potency, µM (top dose mostly 46 µM), most hits filed as inhibitors; 360,000 compounds, 2.1% hits; AID 504444; further: nearly all actives have a fitted effect of over 60% in size
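Two sequential reads on A549 ARE_Fluc cells exposed to compound for 18-24 h: a CellTiter-Fluor fluorescence read for viability, then a luciferase luminescence read for Nrf2/ARE activity.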
A549 tox: A549 cytotoxicity, counter-screen for Nrf2 inhibitors. A549 ARE-Fluc cells, CellTiter-Fluor viability, 18-24 h. 390,000 compounds, 0.16% hits. AID 504648. Potency, µM (doses to about 46 µM), hits mostly inhibitors
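A549 ARE-Fluc cells in 5% FBS OPTI-MEM, 5000 cells/well, rested 2 h then exposed to compounds in concentration-response for 18-24 h at 37 °C. Viability by CellTiter-Fluor fluorescence (Ex 405/Em 525) after 30 min; luciferase luminescence (BugLite, 15 min, RT) read afterwards.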
ELG1 DNA repair: blocks ELG1-dependent DNA repair in HEK293T cells; Potency, µM (doses to about 46.1 µM), actives largely listed as inhibitors; 330,000 compounds, 2.3% hits; HEK293T ELG1-luciferase reporter, luminescence, 16 h; DNA damage induced by 5-fluorouridine; further: nearly all actives have a fitted effect of over 55% in size
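In this reporter screen, reduction of luminescence relative to DMSO vehicle indicated activity. Compounds and 5-fluorouridine were added together to 2,000 cells per well, incubated for 16 hr at 37 °C, then developed with ONE-Glo.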
A number is an active result; – = inactive; ? = inconclusive; · = no result shown; [ ] = remark or other dose. The call rests on the fitted dose curve; in most records, active means well fitted curve in the direction sought with a large enough effect; inconclusive means small, poorly fitted or top-dose-only effect, or another doubt; inactive means no such curve, though single readings can be large; an effect the other way counts as inactive or inconclusive.

SMILES	mIDH1 inhibitor	Nrf2 ARE act	Nrf2 block	A549 tox	ELG1 DNA repair
COc1ccc2c(c1)c[n+](C)c1c3cc(OC)c(OC)cc3ccc21	·	–	·	·	·
O=[N+]([O-])c1ccc(-c2c(O)c3ccccc3c3nc4ccccc4nc23)cc1	–	–	–	–	23µM
O=C(c1ccc(Cl)c(S(=O)(=O)N2CCCC2)c1)N1CCN(c2ccccc2)CC1	–	–	14.6µM	–	16.4µM
COc1cccc(-n2c(SCC(=O)Nc3nc4ccccc4s3)nc3ccccc3c2=O)c1	–	–	–	?	?
CCOc1ccc(CCNC(=O)c2nn(C)c3c2CSc2ccccc2-3)cc1	–	–	–	–	·
Oc1ccc(CN2CCCCC2)c2cccnc12	–	–	?	?	?
COc1ccc(C(=O)n2nc(-c3ccc(OC)cc3)nc2N)cc1	–	–	?	–	–
Cn1c(SCC(=O)N2CCN(c3ccccc3)CC2)nnc1-c1cc2ccccc2o1	–	–	?	–	13µM
COC(=O)c1ccccc1-c1ccc(/C=N/NC(=O)c2cc3ccccc3o2)o1	–	–	–	–	?
COc1ccccc1/C=N/N1CCN(c2ccc(Cl)cc2)CC1	–	–	–	–	–
COc1ccccc1CNC(=O)CCc1c(C)nc2cc(-c3ccc(Cl)cc3)nn2c1C	–	–	–	–	·
O=S(=O)(c1ccc2ccccc2c1)N1CCN(c2nc(-c3ccccc3)nc3ccccc23)CC1	·	·	?	–	·
COc1cc2c(cc1NC(=O)CSc1ccccc1)oc1ccccc12	–	–	–	–	?
Cc1nc(Nc2ccccc2Br)c2nnn(Cc3ccccc3)c2n1	–	–	–	?	–
CCc1ccc(N2CC(C(=O)Nc3ccc4c(c3)OCCO4)CC2=O)cc1 (stereo not drawn)	–	–	?	–	?
CC1(C)NC(=O)N(CCC(=O)Nc2cc(C(F)(F)F)ccc2Cl)C1=O	–	–	?	–	?
Cc1cc(C)c(-c2csc(NC(=O)/C=C/c3cccs3)n2)c(C)c1	–	–	23.1µM	–	?
CCc1ccc(/C=C2\SC(=S)N(CCC(=O)Nc3cc(C)on3)C2=O)cc1	–	–	6.5µM	–	–
O=C(Nc1ccc(O)c2ncccc12)c1ccccc1F	·	·	?	–	·
Cc1ccc(NC(=S)NC(NC(=O)c2ccccc2)C(Cl)(Cl)Cl)c(C)c1 (stereo not drawn)	–	–	20.6µM	?	?
Cc1nnc(N2CCN(c3ccccc3)CC2)c2c1nnn2Cc1ccc(F)cc1	–	–	–	–	·
CCOC(=O)c1c(NC(=O)c2cccnc2)sc(C)c1C	–	–	?	–	–
O=C(NCc1ccco1)C1CCN(c2nc3ccccc3n2Cc2ccc(F)cc2)CC1	–	–	?	–	18.4µM
Cc1nc2nc(-c3ccco3)[nH]n2c(=O)c1C	–	11.2µM	·	–	–
OCCCNc1c2ccccc2nc2ccccc12	–	–	8.2µM	?	?
SMILES	mIDH1 inhibitor	Nrf2 ARE act	Nrf2 block	A549 tox	ELG1 DNA repair
C=CCN(c1ccc(C(=O)Nc2ccc3c(c2)OCO3)cc1)S(C)(=O)=O	–	–	–	–	13µM
CC(C)c1nnc(NC(=O)CCS(=O)(=O)c2nc(-c3cccs3)cc(C(F)(F)F)n2)s1	–	–	23µM	?	?
CNC(=S)N1N=C(c2ccc(C)cc2)CC1c1ccc(Cl)cc1 (stereo not drawn)	–	–	–	–	16µM
CCC(=O)Nc1ccc(CC)cc1-c1nc2ccccc2n(CC(=O)Nc2cccc(Cl)c2)c1=O	–	–	–	–	·
Cc1ccccc1NC(=O)CSc1nc2ccccc2c(=O)n1C	–	–	?	–	15µM
CCCCCc1ccc(OCCCC[n+]2ccc(C)cc2)c(CCCCC)c1	–	–	10µM	–	15µM
O=C(/C=C/c1ccc([N+](=O)[O-])s1)N1CCCC1	–	?	21µM	–	15µM
O=C1CCCC2=C1C(c1cccs1)n1nc(SCc3ccccc3F)nc1N2 (stereo not drawn)	–	–	18.4µM	–	?
COc1ccc(OC)c(NC(=O)C2CCCN(S(=O)(=O)c3ccc(-n4cnnn4)cc3)C2)c1 (stereo not drawn)	–	–	–	–	25.9µM
O=[N+]([O-])c1ccc(/C=N/NC(=S)Nc2ccc(Cl)cc2Cl)s1	–	–	–	–	8.2µM
CCOc1c(/C=C(\C#N)C(N)=O)c2ccccc2n1CC	–	–[9.22 µM]	?	–	13µM
CS(=O)(=O)c1cccc(NC(=O)C2CC2)c1	–	–	–	–	–
O=C(CSc1nnc(NC(=O)C2CCC2)s1)Nc1ccccc1Br	–	–	–	–	–
CC(=O)Oc1c(I)cc(I)cc1C(=O)Nc1ccc(Cl)cc1	–	–	23µM	?	–
Cc1oc(-c2ccc(C(=O)NCc3ccccc3F)cc2)nc1COc1ccccc1	–	–	?	–	·
CC(C)(C)OC(=O)C[C@H]1C/C=C\C[C@@H](CC(=O)N(CCO)Cc2ccccc2)C(=O)N2CCC[C@H]2COC1=O	–	–	–	–	23µM
O=C(OCc1cn([C@@H]2CN(C(=O)C3CCCCC3)[C@@H](c3ccc(Cl)cc3)C[C@H]2O)nn1)c1ccccc1	–	–	·	·	·
CC(C)(C)NC(=O)CSc1nsc(SCC(=O)NC(C)(C)C)c1C#N	–	–	?	–	9.2µM
O=C(O)c1ccc(Cl)c(S(=O)(=O)N(Cc2ccccc2)c2ccccc2)c1	?	–	–	–	–
CCOc1ccc(N(CC(=O)N2CCOCC2)S(=O)(=O)c2ccc(Cl)cc2)cc1	–	–	–	–	–
COc1ccc(C2CC(=O)Nc3c2c(C)nn3-c2nncc(-c3ccc(C)cc3)n2)c(OC)c1OC (stereo not drawn)	·	–	–	–	·
O=C(Nc1cccc(-c2csc(Nc3cccc(C(F)(F)F)c3)n2)c1)c1cc([N+](=O)[O-])cc(C(F)(F)F)c1	–	–	?	–	2.59µM
CCOc1ccc(NC(=O)c2ccc3c(c2)CCN3S(=O)(=O)CC)cc1	–	–	?	–	·
CS(=O)(=O)N1CCN(c2nnc(-c3ccccc3)c3ccccc23)CC1	–	–	–	–	–
Cc1ccccc1CN1CCN(c2ccc(S(=O)(=O)N3CCCC3)cn2)CC1	–	–	?	–	–
SMILES	mIDH1 inhibitor	Nrf2 ARE act	Nrf2 block	A549 tox	ELG1 DNA repair
CCCc1nc2ccc(NC(=O)c3cccs3)cc2c(=O)n1Cc1ccc(Cl)cc1	–	–	?	–	16µM
CCOc1ccccc1-n1nnnc1SCC(=O)NC(=O)NCc1ccco1	–	–	?	–	25.9µM
Cc1cc2oc3c(c(=O)c2cc1C)C(c1cccc(Br)c1)N(Cc1ccco1)C3=O (stereo not drawn)	–	–	8.2µM	–	0.63µM
CC(C)Oc1ccc(CNC(=O)c2ccc3nc(SCc4ccc(F)cc4)n(C)c3c2)cc1	–	–	–	–	·
FC(F)(F)c1cnc(C(c2ccccn2)c2ncn[nH]2)c(Cl)c1 (stereo not drawn)	–	–	?	–	26µM
Cc1sc(NC(=O)CN(C(=O)c2ccccc2F)C2CCCC2)c(C(N)=O)c1C	–	–	–	–	16µM

High-throughput results as filed in PubChem BioAssay.
